Rows were chosen to be rich in hits. Some 8.1% of all compounds tested hit in one or more screens of this group.
ELG1 DNA repair: qHTS screen for small molecules that inhibit ELG1-dependent DNA repair in human embryonic kidney (HEK293T) cells expressing luciferase-tagged ELG1 | Potency, µM (doses to about 46.1 µM), most hits filed as inhibitors | HEK293T ELG1-luciferase reporter, luminescence, 16 h; DNA damage induced by 5-fluorouridine | 330,000 tested, 2.3% active | AID 504467, 2011; note: nearly all actives have a fitted effect of over 55% in size
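HEK293T cells expressing luciferase-tagged ELG1 (2,000/well) received 5-Fluorouridine plus compound or DMSO for 16 hr at 37 °C. Luciferase was read by ONE-Glo luminescence after 30 min at room temperature.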
SW480 rerep: A quantitative high throughput screen for small molecules that induce DNA re-replication in SW480 colon adenocarcinoma cells; SW480 DNA re-replication, Hoechst DNA content imaging, 48 h; Potency, µM (titrated, usually from 46.1 µM), hits mostly activators; 340,000 tested, 1.8% active; note: nearly all actives have a fitted effect of over 55% in size
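Treated cells incubate 48 hr (37 C, 5% CO2), are stained 40 min with Hoechst, and nuclear fluorescence is enumerated; a rise in nuclei with high DNA signal marks re-replication.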
KB-V1 cytotox: qHTS assay for MDR1-selective chemotherapeutics: Primary screen using the drug-selected MDR subline cells KB-V1. KB-V1 MDR cells viability, CellTiter-Glo, 72 h. Potency, µM (series often up to 46.1 µM), hits mostly cytotoxic. 400,000 tested, 3.4% active. AID 1347076, 2019; note: nearly all actives have a fitted effect of over 60% in size
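KB-V1, DMEM (no phenol red) + 10% FBS; cpd pin-transferred, titration series; 72 h, 37 degrees C; CellTiter-Glo, luminescence. Data normalized, curve-fit.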
KB-3-1 tox: qHTS assay for MDR1-selective chemotherapeutics: Primary screen using the parental adenocarcinoma cell KB-3-1; Potency, µM (series often up to 46.1 µM), actives largely listed as cytotoxic; KB-3-1 viability, CellTiter-Glo ATP luminescence, 72 h; 400,000 tested, 1.4% active; note: nearly all actives have a fitted effect of over 60% in size
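Luminescent ATP read-out (CellTiter-Glo) measures survival of drug-naive KB-3-1 cells after 72 h compound exposure at 37 °C. Titration series was screened from lowest to highest concentration, with DMSO vehicle plates as background controls.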
MCF10A rerep: A quantitative high throughput screen for small molecules that induce DNA re-replication in MCF 10a normal breast cells; MCF 10A DNA re-replication, Hoechst nuclear intensity, 48 h; Potency, µM (top dose mostly 46.1 µM), hits mostly activators; 350,000 tested, 2.9% active; AID 624296, 2012; note: nearly all actives have a fitted effect of over 50% in size
Numbers stand for hits; 0 = inactive; ? = inconclusive; - = no result shown; [ ] = another dose, or the depositor's remark. Calls come from the whole dose curve; as a rule, active = well fitted curve in the direction sought with a large enough effect; inconclusive = small, poorly fitted or top-dose-only effect, or another doubt; inactive = no such curve, though single readings can be large; an effect the other way counts as inactive or inconclusive.

SMILES	ELG1 DNA repair	SW480 rerep	KB-V1 cytotox	KB-3-1 tox	MCF10A rerep
O=C(CCc1ccccc1)NC(=S)Nc1ccc(S(=O)(=O)N2CCOCC2)cc1	?	0	4.6µM	?	?
S=C(NC1CC1)N1CCc2ccccc2C1	0	0	0	0	0
O=C(NCc1ccccn1)c1cc(Cl)ccc1OCc1ccccc1	16.4µM	0	0	0	0
Cc1ccc(C2CC(=O)c3cnc(N4CCc5ccccc5C4)nc3C2)cc1 (stereo not drawn)	0	0	23.1µM	0	0
C=CCn1cc(C(=O)NCCCOCC)c(=O)c2cc(S(=O)(=O)N(CC)CC)ccc21	18.4µM	0	2.91µM	0	0
CSc1nc2nc3c(cc2c(=O)n1-c1ccccc1C)CCCC3	?	0	?	?	0
COc1ccc(CCC(=O)Nc2nc(-c3ccncc3)cs2)cc1	0	-	-	-	-
CCN(C1CCS(=O)(=O)C1)S(=O)(=O)c1ccc2ccccc2c1 (stereo not drawn)	0	0	0	0	0
O=C(N/N=C/c1cccc2ccccc12)c1cc(C2CC2)[nH]n1	0	0	0	0	0
COc1ccc(Cl)cc1NC(=O)CN1CCC(n2nnc3cc(C)ccc32)CC1	21µM	0	0	0	?
CC(=O)N1c2ccc(S(=O)(=O)NCCC(=O)NCc3ccc(Cl)cc3)cc2CC1C (stereo not drawn)	?	0	0	0	0
CN(C)c1ccc(-c2ccc3ccccc3n2)cc1	-	-	0	0	-
CCN1CCN(c2nnc(-c3ccc(F)cc3)c3ccccc23)CC1	0	?	0	0	?
Cc1ccccc1-n1c(SCC(=O)Nc2ccc3c(c2)OCO3)nnc1-c1ccccn1	?	?	2.1µM	?	0
COc1ccc(N(C(=O)COc2ccccc2)C2C=CS(=O)(=O)C2)c(OC)c1 (stereo not drawn)	0	0	0	0	0
CCn1cc(C(=O)Nc2ccccc2C(=O)OC)cn1	-	0	0	0	0
Cc1cccc(NC(=O)c2nc[nH]c2C(=O)N[C@@H](Cc2ccccc2)C(=O)OC(C)(C)C)c1	?	0	?	?	3.7µM
O=C(NN=C1CCCCCC1)c1cccs1	?	0	0	0	0
COc1ccc(Nc2nc3ccccc3nc2NS(=O)(=O)c2cccs2)cc1	0	0	0	0	?
CCc1ccc(NC(=O)C(CC)n2nnc(C(=O)OC)c2C(=O)OC)cc1 (stereo not drawn)	-	-	0	0	-
COc1ccccc1CNC(=O)c1oc2ccc(S(=O)(=O)N3CCCC3)cc2c1C	?	0	0	0	0
O=C(COC(=O)/C=C/c1ccccc1)Nc1ccc(Cl)cn1	0	0	0	0	0
CCOc1ccc(/C=C/[N+](=O)[O-])c2ccccc12	?	6.51µM	18.4µM	?	2.31µM
Cc1ccc(C)c(OCCn2cc(/C=C(\C#N)C(=O)NCc3ccco3)c3ccccc32)c1	?	?	0	0	?
CC(=O)c1c(C)[nH]c(C(=O)COC(=O)CNS(=O)(=O)c2ccccc2)c1C	0	0	0	0	0
SMILES	ELG1 DNA repair	SW480 rerep	KB-V1 cytotox	KB-3-1 tox	MCF10A rerep
COc1ccc2c(c1OC)C(=O)N1c3cccc(Cl)c3C(=O)OC21 (stereo not drawn)	0	0.65µM	0	0	1.3µM
Cc1ccc(C(=O)CC(SCC(=O)O)c2ccc([N+](=O)[O-])cc2)cc1 (stereo not drawn)	0	?	0	0	18µM
Cc1cccc(C)c1NC(=O)CNC(=O)C(NC(=O)c1ccc(C(C)(C)C)cc1)C(C)C (stereo not drawn)	5.2µM	0	?	0	0
CSc1nsc(SCC(=O)NCc2ccccc2)n1	0	0[9.22 µM]	0	0	0
COc1ccccc1NC(=O)NC1CCCc2ccccc21 (stereo not drawn)	0	0	0	0	0
Cn1c2ccccc2c2cc(/C=N/NC(=O)c3cc(O)ccc3O)ccc21	0	0	0	0	3.7µM
N#Cc1ccc(-c2nc3ccc(Br)cn3c2Cc2ccccc2)cc1	-	-	0	20.6µM	-
COc1cc(C2C(C#N)=C(N)Oc3c2ccc2ccccc32)ccc1OCC(=O)Nc1ccc(C)cc1 (stereo not drawn)	?	0	?	?	?
O=C(NCc1ccc2c(c1)OCO2)C1CCN(S(=O)(=O)c2ccc(F)cc2)CC1	0	0	0	0	0
COc1ccc(-c2nnn(CC(=O)N(CC(=O)NC3CCCC3)Cc3ccco3)n2)cc1OC	0	0	0	0	0
Cc1ccc(Nc2nc(N)c([N+](=O)[O-])c(NCc3ccco3)n2)cc1C	?	0	12µM	23µM	?
Cc1ccc(C(=O)Nc2sc3c(c2C(=O)O)CCCCC3)o1	0	0	?	16.4µM	?
COc1ccc(CCn2c(=N)c(C(=O)N3CCN(C)CC3)cc3c(=O)n4ccccc4nc32)cc1	0	23.1µM	0	0	9.2µM
CC(C)N1CCc2c(sc(NC(=O)c3ccc(C(=O)c4ccccc4)cc3)c2C(N)=O)C1	?	?	0	0	16µM
COc1ccc(CNC(=O)C2CCN(S(=O)(=O)c3ccc4c(c3)C(C)(C)C(=O)N4C)CC2)cc1	0	0	0	0	0
C#CCN1CCc2onc(-c3ccc(Br)cc3)c2C1=O	-	-	18µM	?	-
COc1ccc(CC(=O)NNC(=O)c2ccc(SCc3cc(F)ccc3F)c([N+](=O)[O-])c2)cc1	0	0	0	0	0
CCOC(=O)c1c(NC(=O)CN2C(=O)NC(C)(c3ccccc3)C2=O)sc(C)c1C (stereo not drawn)	?	?	16.4µM	16.4µM	10.3µM
Cc1ccc(C)c(N2CCN(C(=O)C3CCCN(c4ncnc5c4nc4n5CCCCC4)C3)CC2)c1 (stereo not drawn)	13µM	0	?	?	21µM
CCCN(C)C1CN(Cc2cn(CCCOC)nn2)S(=O)(=O)C1 (stereo not drawn)	-	-	0	0	-
CC(=O)c1c(C)[nH]c(C(=O)Nc2nc(-c3ccc(-c4ccccc4)cc3)cs2)c1C	21µM	0	21µM	15µM	3.3µM
CC(=O)c1cc2c(cc1NS(=O)(=O)c1ccc(C)cc1)OCCO2	0	?	16.4µM	0	14.6µM
O=C(c1ccc(NC2=NC3CS(=O)(=O)CC3S2)cc1)N(CCO)Cc1ccccc1 (stereo not drawn)	0	0	?	0	0
COc1ccc(NC(=O)Nc2cnccn2)cc1OC	0	0	?	0	0
O=C(Nc1ccccc1)Nc1ccc(C(=O)N2CCCC2)cc1	?	?	?	?	0
COc1cc2c(cc1OC)CN(c1ccc(C(F)(F)F)cn1)CC2	?	?	?	0	16.4µM
CCO/C(C)=C1/SC(=S)NC1=O	0	0[9.22 µM]	0	?	0
Cc1ccc(C)c(NC(=S)Nc2cccc3cnccc23)c1	?	13µM	?	?	?
COc1ccc(CN2CCN(C(=O)CCC(=O)Nc3nnc(CC(C)C)s3)CC2)cc1F	5.8µM	0	0	0	0

High-throughput results: PubChem, National Center for Advancing Translational Sciences (NCATS)
